HepG2 tox: counter-screen for TGF-b inhibitors: cytotoxicity in HepG2 cells; HepG2 CAGA-GFP viability, ATP luminescence, 18 h; Potency, µM (doses to about 46.1 µM), inactives show top-dose activity change, negative = cytotoxicity, hits mostly cytotoxic; hit rate 0.76% among 410,000; AID 588856
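HepG2 CAGA-GFP cells (1000/well, DMEM with 1% FBS) received compound, then TGF-beta at 500 pg/mL final, and were incubated 18 hours at 37 degrees C. Viability was read by CellTiter-Glo luminescence. Media-only wells were set as complete cell-killing and DMSO as no toxicity.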
DT40 TDP1 CPT: DT40-hTDP1 cell growth loss with CPT; Potency, µM (top dose mostly 46.2 µM), without a hit: at the highest dose activity change, negative = growth inhibition, usual class: inhibitors; chicken DT40 Tdp1-/-;hTDP1 cells + 20 nM CPT, ATP luminescence, 48 h; hit rate 12% among 420,000; further: on the % scale 0 is the no-effect control and ±100 the full control effect; nearly all actives have a fitted effect of over 55% in size
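Chicken DT40 Tdp1-/- cells stably complemented with human TDP1 were seeded at 400 cells/well in medium containing 20 nM camptothecin, exposed to pin-transferred compounds, and grown at 37 °C for at least 48 hr. Viability was read as ATP luminescence.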
TGFb inhibitor: blocks TGF-b signaling. HepG2 CAGA-GFP TGF-b/SMAD3 reporter, GFP fluorescence, 18 h; TGF-beta stimulated, 500 pg/mL final. Potency, µM (series often up to 46.1 µM), without a hit: top-dose activity, negative = inhibition, usual class: inhibitors. hit rate 1.2% among 410,000; further: on the % scale 0 is the no-effect control and ±100 the full control effect; nearly all actives have a fitted effect of over 65% in size
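Cell-based qHTS in HEPG2 carrying a CAGA-GFP Smad reporter; compounds added before 500 pg/mL final TGF-beta, 18 h incubation at 37 degrees C, GFP fluorescence quantified per cell by imaging cytometry.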
HT1080 IDH1KD tx: HT-1080 IDH1 knockdown cell toxicity (counter line). Potency, µM (top dose mostly 46.1 µM), for inactives: at the highest dose activity, negative = toxicity, actives largely listed as cytotoxic. HT-1080 IDH1 knockdown viability, ATP luminescence, 48 h. AID 686971. hit rate 2% among 360,000;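 further: 0% = DMSO wells and -100% = cell-free medium wells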
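CellTiter-Glo luminescence after 48 h compound exposure at 37 degrees C of IDH1-knockdown HT-1080 cells in 5% FBS RPMI. %Activity scaled between DMSO wells and cell-free media wells, with curves fitted and assigned curve classes.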
HT1080-NT tox: kills 2HG-producing HT-1080-NT fibrosarcoma cells | hit rate 1.6% among 360,000 | Potency, µM (doses to about 46.1 µM), without a hit: top-dose activity, negative = less viability, usual class: cytotoxic | HT-1080-NT fibrosarcoma viability, CellTiter-Glo ATP luminescence, 48 h;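 further: NT is the 2HG producing partner of a matched IDH1 knockdown line; 0% = DMSO-treated cells and -100% = media-only wells without cells; nearly all actives have a fitted effect of over 55% in size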
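Luminescent CellTiter-Glo readout after 48 hours of compound exposure at 37 degrees C defined viability of HT-1080-NT cells. Activity was normalized to DMSO wells and cell-free media wells; concentration-response curves were fitted and assigned curve classes.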
TDP1 cell noCPT: qHTS for Inhibitors of human tyrosyl-DNA phosphodiesterase 1 (TDP1): qHTS in cells in absence of CPT. hit rate 15% among 420,000. DT40 Tdp1-/- hTDP1 cells, no CPT, ATP luminescence, 48 h. Potency, µM (series often up to 46.2 µM), inactives show at the highest dose activity change, negative = growth inhibition, most hits filed as inhibitors; further: on the % scale 0 is the no-effect control and ±100 the full control effect; nearly all actives have a fitted effect of over 55% in size
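Seeded 400 DT40-hTDP1 cells/well (vehicle DMSO, no 20 nM CPT); pinned compounds; ≥48 hr at 37 °C; CellTiter-Glo luminescence as viability measure.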
An asterisk follows results filed as active; ? = inconclusive; . = no result given; [ ] = remark or other dose. Most compounds without a hit are left out; they make up all but 17% or so of the library. The call rests on the fitted dose curve; in most records, active means well fitted curve in the direction sought with a large enough effect; inconclusive means small, poorly fitted or top-dose-only effect, or another doubt; inactive means no such curve, though single readings can be large; an effect the other way counts as inactive or inconclusive. Potency means the concentration at half of the fitted maximal effect.

SMILES	HepG2 tox	DT40 TDP1 CPT	TGFb inhibitor	HT1080 IDH1KD tx	HT1080-NT tox	TDP1 cell noCPT
CC(CNC(=O)c1cc(COc2c(F)cccc2F)on1)Oc1cccnc1 (configuration not stated)	-31%	21µM*	-12%	0%	1%	15µM*
CC(=O)Nc1ccc(S(=O)(=O)N2CCC(C(=O)O)(c3ccccc3)CC2)cc1	1%	33%	5%	3%	8%	-5%
C=NCc1cc2c(OC[C@@H](O)CNC(C)(C)C)cccc2[nH]1	.	6%	.	.	.	0%
CC1(C(=O)NCc2ccccc2)CCC(=O)N1CCCn1ccnc1 (configuration not stated)	23%	1%	5%	23%	?	-5%
COc1ccccc1C1CCN(c2ccc(CO)cc2[N+](=O)[O-])CC1	-34%	?	?	-27%	-25%	16µM*
O=c1[nH]c(=O)n(C2CCCO2)cc1F (configuration not stated)	1%	1%	0%	7%	15%	1%
N#Cc1ccc(-c2nc3ccccc3nc2-c2ccccc2)cc1C#N	4%	?	42%	18%	10%	18µM*
Cc1ccc(CN2[C@@H](c3ccccc3)COCCS2(=O)=O)cc1	12%	?	?	4%	10%	?
C/C(=N/NC(=O)c1ccco1)c1cccc(NC(=O)c2ccc(C)o2)c1	-11%	-12%	-20%	13%	22%	-7%
CCOC(=O)c1ccc(NC(=O)Cn2ncc(Cl)c(Cl)c2=O)cc1	16µM*	2.3µM*	?	4.6µM*	16µM*	2.3µM*
O=C(N/N=C/C(Cl)=C\c1ccccc1)c1ccco1	-11%	-20%	17%	0%	0%	29µM*
Cc1cc(C)c(NC(=O)COc2ccccc2C(=O)Nc2ccc3c(c2)oc2ccccc23)c(C)c1	-34%	?	0%	2%	10%	-2%
COc1ccc(NC(=O)c2cc(C3CCCCN3S(=O)(=O)c3ccccc3)on2)c(C)c1 (configuration not stated)	-19%	?	-8%	-20%	-10%	8.2µM*
FC(F)(F)c1cccc(N2CCN(c3nc4ccccc4n4cnnc34)CC2)c1	7%	?	1%	.	.	23µM*
CCOc1ccc(C(=O)NC2CC(=O)N(c3ccc4c(c3)OCCO4)C2)cc1 (configuration not stated)	-13%	7%	-4%	-1%	5%	6%
O=[N+]([O-])c1cc(-c2nnc(C34CC5CC(CC(C5)C3)C4)o2)cc([N+](=O)[O-])c1	-2%	-4%	2%	-7%	8%	-24%
CC1=C(C#N)C(/C=N/OCc2ccc(F)cc2Cl)CC(=O)N1 (configuration not stated)	-6%	?	0%	-14%	-2%	?
COc1ccc(C2CC(=O)Nc3c2c(C)nn3-c2nncc(-c3ccc(C)cc3)n2)c(OC)c1OC (configuration not stated)	-15%	12µM*	?	.	.	6.5µM*
Cc1sc2nc(SCC(=O)NCc3cccs3)[nH]c(=O)c2c1C	-3%	-6%	1%	-7%	0%	-2%
Nc1nc(NCc2ccco2)nc(NC2CCCCC2)c1[N+](=O)[O-]	5%	1%	11%	-5%	-3%	-15%
O=[N+]([O-])c1ccccc1Nc1cccc(F)c1	0%	-17%	-10%	7%	0%	-4%
COc1ccccc1CNC(=O)C1CCC(CNS(=O)(=O)c2ccc3c(c2)CCCC(=O)N3)CC1 (configuration not stated)	-14%	-21%	1%	.	.	-28%
CCCCN(CCCC)S(=O)(=O)c1ccc(N2CCCC2=O)c([N+](=O)[O-])c1	-16%	?	2%	-16%	1%	21µM*
COc1ccc(C)cc1-n1nnnc1SCc1nc(N)nc(N(C)C)n1	-37%	4.6µM*	11µM*	?	?	6.5µM*
CC1Cc2ccccc2N1C(=O)CN1CCc2ccccc2C1 (configuration not stated)	-46%	?	0%	-7%	1%	26µM*
SMILES	HepG2 tox	DT40 TDP1 CPT	TGFb inhibitor	HT1080 IDH1KD tx	HT1080-NT tox	TDP1 cell noCPT
CCC(=O)N(Cc1ccco1)C1CC(=O)N(c2ccccc2)C1=O (configuration not stated)	-28%	12%	0%	-1%	-1%	0%
CCn1c2ccccc2c2cc(CN3CCN(Cc4ccc(Cl)cc4)CC3)ccc21	-57%	15µM*	-18%	.	.	?
COc1ccc(-c2nc3cnc(OC)nc3n(Cc3cccc(OC)c3)c2=O)cc1	.	5%	.	.	.	-11%
COc1ccc(NC(=O)C[C@H]2C(=O)N(CCc3ccccc3)C[C@@H]2Cc2ccccc2)cc1	-6%	-23%	4%	-11%	-17%	?
O=C(Nc1cccc(Cl)c1)Nc1ccccc1C(=O)NCc1ccco1	-13%	18µM*	16%	?	-22%	18µM*
CC(=O)c1ccc(NC(=O)C(C)n2nc(-c3ccccc3)c3cc(Cl)ccc32)cc1 (configuration not stated)	-29%	?	?	-28%	-23%	16µM*
c1ccc2c(CCNc3ncnc4nc[nH]c34)cccc2c1	-39%	23µM*	-7%	-15%	1%	18µM*
CCNC(=S)N/N=C/c1ccccc1[N+](=O)[O-]	4%	23µM*	2%	16%	20%	?
COc1ccccc1-n1cc(CN2CCOc3ccc(CN4C[C@@H](C)O[C@@H](C)C4)cc3C2)cn1	.	-11%[9.04 µM]	.	.	.	?
COc1ccc(C(=O)NC(=S)NNC(=O)COc2ccccc2)cc1	-19%	15µM*	-7%	?	?	?
Cc1ccc(S(=O)(=O)N2[C@H](CC(=O)c3ccc(F)cc3)OC[C@@H]2C)cc1	.	?	.	-16%	2%	?
Nc1nc(NCCCN2CCOCC2)nc(Nc2ccccc2F)c1[N+](=O)[O-]	-11%	-11%	1%	-1%	0%	16µM*

From PubChem BioAssay
